# According to the supplement of paper PMC12636033:
# ± gives the standard deviation of the averaged measurements. In all, about 33,000 sequences were measured (“E-score (rank enrichment, -0.5 to 0.5)”: median about -0.0068, highest 2% from about 0.24 on). The list comes from a sample in which the highest values are over-represented; it also holds similar and randomly drawn sequences.
# Test system: muMax20 (Max(13-93) K31hArg/K57hArg, M65Nle)
# Test: PBM 8-mer E-score (E-score (rank enrichment, -0.5 to 0.5)); higher = stronger preferential binding
# Method: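 Protein binding microarray (universal PBM chip covering all 10-mers in fixed probe flanks) with chemically synthesized human Max(13-93) bHLH-LZ analogs (not full-length Max) bearing noncanonical residues (hArg, Tha, Aib, Nle at 65) and aromatic Cys staples. Read-out per 8-mer (and its reverse complement): E-score (rank-based enrichment, -0.5 to 0.5) and Z-score of median probe intensity.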
row,Sequence,PBM 8-mer E-score
1,CGGCGTCC,-0.114 ± 0.047
2,CAAAAGGC,0.0129 ± 0.021
3,CAATGATG,-0.00417 ± 0.0019
4,ATATCACA,0.117 ± 0.14
5,ACCTGTTG,0.112 ± 0.12
6,AAAATTTG,0.12 ± 0.17
7,ACGTGGTG,0.336 ± 0.015
8,TATTGTAA,0.242 ± 0.023
9,TAAGGGAA,0.0705 ± 0.073
10,CATACCAG,0.0299 ± 0.094
11,AACGGCAC,-0.107 ± 0.11
12,CTAAGTGC,-0.0257 ± 0.067
13,AAAAAGCA,0.218 ± 0.046
14,CCGTGCTA,-0.0534 ± 0.02
15,AAAACCTC,0.104 ± 0.039
16,TAATATGA,0.221 ± 0.017
17,CCCGTGCG,-0.166 ± 0.0035
18,ACACATGT,0.346 ± 0.023
19,GATAGAGC,-0.15 ± 0.001
20,CAAGGCCG,-0.0484 ± 0.016
21,AATAGGTA,0.251 ± 0.073
22,CATGTGTC,0.117 ± 0.14
23,AAGGGAAG,0.201 ± 0.074
24,GTGGAAAC,0.119 ± 0.033
25,ATCCTCAA,-0.0775 ± 0.063

row,Sequence,PBM 8-mer E-score
1,AAAAGCAG,-0.0145 ± 0.05
2,ACTGATTA,0.0963 ± 0.055
3,CTTTTAGC,0.0351 ± 0.039
4,ACACGCGC,0.0651 ± 0.19
5,ATTGTTTA,0.103 ± 0.011
6,ACATACGC,0.078 ± 0.081
7,AAATGTAT,0.241 ± 0.013
8,CGTAACTC,-0.0982 ± 0.11
9,AAATAATT,0.242 ± 0.046
10,CTGTAACA,0.0977 ± 0.058
11,ATTTCAAG,0.104 ± 0.023
12,CGGCCAAA,-0.227 ± 0.024
13,ATACTAGG,0.138 ± 0.032
14,CTACAAAA,0.0991 ± 0.063
15,ATTAGTAA,0.246 ± 0.00033
16,AATAATCC,0.0218 ± 0.0033
17,ACCTGTTC,0.0511 ± 0.016
18,CCAAATCA,-0.0102 ± 0.046
19,ACTTATAA,0.0449 ± 0.25
20,CATCTTCC,0.14 ± 0.005
21,GGCCACTA,0.0658 ± 0.077
22,CATGTTTA,0.249 ± 0.0042
23,CAAGATAC,0.153 ± 0.0086
24,ATGATAGC,0.2152 ± 0.0016
25,CCGTTTGA,-0.202 ± 0.057

row,Sequence,PBM 8-mer E-score
1,CCTAAGAA,0.099 ± 0.038
2,CATGCATA,0.19 ± 0.13
3,ATTCATTG,0.148 ± 0.014
4,AATACTAT,0.265 ± 0.077
5,ATTGAAAA,0.306 ± 0.03
6,ACATGTCC,0.132 ± 0.091
7,ATAACACC,0.134 ± 0.014
8,GAGGTGGA,-0.138 ± 0.1
9,AAGATGTA,0.237 ± 0.094
10,ACAATATA,0.211 ± 0.037
11,ACGTTTAT,0.0742 ± 0.017
12,CAAAGCTC,-0.178 ± 0.079
13,AGGCATGC,0.121 ± 0.03
14,ATAGAGCA,-0.146 ± 0.024
15,AACAATAT,0.207 ± 0.061
16,CCGTGCCG,-0.206 ± 0.017
17,CACACGCG,0.258 ± 0.038
18,ATTAATAC,0.266 ± 0.021
19,CCAATAAG,-0.0178 ± 0.017
20,CTCGTCCA,-0.0336 ± 0.048
21,CTGTGAAA,0.0471 ± 0.025
22,GGTTACAC,0.151 ± 0.076
23,CCGTGTCA,-0.0799 ± 0.0084
24,CCTTACGC,0.0271 ± 0.0015
25,ATCTTGAA,0.0915 ± 0.096

row,Sequence,PBM 8-mer E-score
1,AAATGGTA,0.238 ± 0.096
2,GGCTCCCA,-0.218 ± 0.099
3,ACTACACA,0.315 ± 0.053
4,TATAACAA,0.258 ± 0.015
5,ACGCGGGG,0.0227 ± 0.021
6,CGTTCGCA,-0.0226 ± 0.0093
7,GATACGCC,-0.108 ± 0.043
8,GTACTTCA,0.237 ± 0.13
9,GACTAAGC,-0.239 ± 0.043
10,TACACCAA,-0.0765 ± 0.027
11,CACAAAAC,0.165 ± 0.027
12,GATAGCAC,0.0754 ± 0.042
13,ATGTATAA,0.268 ± 0.022
14,CTGAGTTA,-0.0809 ± 0.031
15,GAATGTGA,0.0628 ± 0.06
16,CCGTGGAC,-0.13 ± 0.12
17,TCGAAACA,0.00709 ± 0.067
18,AGGTGATG,-0.00343 ± 0.027
19,TATGATAA,0.181 ± 0.063
20,ACAGGCCT,-0.0825 ± 0.039
21,GGATGGGA,0.00739 ± 0.13
22,CTTAGTAA,0.0409 ± 0.1
23,ACGGGTAG,-0.226 ± 0.026
24,ATCCTTGG,-0.0154 ± 0.11
25,AAGTGTAA,-0.0103 ± 0.021

row,Sequence,PBM 8-mer E-score
1,ACATAGCA,0.272 ± 0.032
2,TAACGAGA,0.263 ± 0.054
3,ATATATTC,0.201 ± 0.041
4,ATAACTAT,0.241 ± 0.0068
5,CAGCTAAC,-0.15 ± 0.12
6,ATGGGATC,0.0291 ± 0.075
7,AATATTCA,0.259 ± 0.0058
8,ATACCAAG,0.0843 ± 0.073
9,CCGGCCGC,-0.23 ± 0.0085
10,AAGATAAT,0.239 ± 0.051
11,CATTACAA,0.184 ± 0.097
12,TATTAGAA,0.268 ± 0.0096
13,ACCGAAAC,-0.0608 ± 0.064
14,ATAAACTC,0.117 ± 0.039
15,ATCTAACA,0.0591 ± 0.057
16,CTGAGCTA,-0.17 ± 0.098
17,ACTTGATG,0.0184 ± 0.013
18,CCACCAAG,-0.0933 ± 0.014
19,ATGTCACG,0.297 ± 0.063
20,CTAGAGCC,-0.187 ± 0.036
21,AGCGTGAC,0.117 ± 0.086
22,AATATTGC,0.138 ± 0.076
23,CACGTGTC,0.448 ± 0.053
24,CCATGTTC,-0.0553 ± 0.12
25,ACCATATA,0.278 ± 0.042

row,Sequence,PBM 8-mer E-score
1,CCAGCTCG,-0.23 ± 0.058
2,ACATATAG,0.0848 ± 0.12
3,AAAACCTT,0.103 ± 0.011
4,ATCGGACG,-0.0422 ± 0.092
5,GCTTGCAC,-0.252 ± 0.0059
6,AACCATTG,-0.0386 ± 0.14
7,AAGACACA,0.1216 ± 0.00079
8,AGCCTCAA,-0.0979 ± 0.089
9,CTGGAGCC,-0.177 ± 0.015
10,GAAATGTA,0.0974 ± 0.0077
11,AGGTGTTG,-0.0311 ± 0.062
12,CAGTAGAC,-0.021 ± 0.044
13,TGTGTGAA,0.183 ± 0.038
14,ACGTATCT,0.0322 ± 0.12
15,AACTTCGA,0.0671 ± 0.04
16,AAATTCCA,0.254 ± 0.0063
17,CTCTTCGA,0.0225 ± 0.082
18,GCATATGC,0.24 ± 0.032
19,ATAACACG,0.251 ± 0.014
20,CTAGGTGA,0.108 ± 0.032
21,GAGTCGGC,-0.146 ± 0.055
22,AGCTCTTG,0.00816 ± 0.055
23,AGACAATC,0.0672 ± 0.021
24,ACTATGCG,0.16 ± 0.042
25,CAGGATTA,0.0457 ± 0.03

row,Sequence,PBM 8-mer E-score
1,ATTTGTAC,0.176 ± 0.038
2,CCGTTAAA,-0.00804 ± 0.013
3,GGCATGCA,0.106 ± 0.091
4,ACAAGGGT,0.0627 ± 0.11
5,ATCGGCAA,-0.18 ± 0.089
6,ATATAACG,0.269 ± 0.044
7,ACTGGACT,-0.0734 ± 0.014
8,GCTGATTA,0.292 ± 0.073
9,ATACCCCG,-0.0795 ± 0.096
10,TCTAATAA,0.236 ± 0.032
11,AATTAATA,0.271 ± 0.013
12,GCACATGA,0.256 ± 0.095
13,CGGCGCGC,0.00798 ± 0.069
14,ATGTTGCA,0.122 ± 0.029
15,GCATAATA,0.239 ± 0.0054
16,CCGGACAC,-0.238 ± 0.079
17,ATGACGCG,0.0788 ± 0.13
18,CCCGAACC,-0.159 ± 0.21
19,ATTAACAG,0.0428 ± 0.24
20,GAGGATAA,0.0253 ± 0.093
21,GCGTGCAC,0.208 ± 0.024
22,CTAATGTA,0.1481 ± 0.0014
23,GTAACAAA,0.197 ± 0.067
24,ACCAGGTG,-0.184 ± 0.13
25,AAATCAAG,0.141 ± 0.028

row,Sequence,PBM 8-mer E-score
1,TGGAGACA,-0.0387 ± 0.082
2,ATGAATAC,0.248 ± 0.057
3,ATATAATG,0.2202 ± 0.001
4,CGTCTAGC,-0.0301 ± 0.083
5,ACTATTAG,-0.0835 ± 0.051
6,ACCACTAG,0.0698 ± 0.15
7,AAATGTGT,0.175 ± 0.1
8,CTGTAGAA,0.031 ± 0.018
9,AATAAAAA,0.266 ± 0.015
10,AAGCCTAG,0.0589 ± 0.067
11,CTAATAAG,0.119 ± 0.044
12,ATGTAGAG,0.04 ± 0.13
13,ACTTTAGC,-0.00298 ± 0.1
14,ATTTCAAA,0.252 ± 0.0095
15,ATCATACG,0.184 ± 0.071
16,AGAAACAC,0.00585 ± 0.032
17,AATATTGT,0.256 ± 0.006
18,GATAATCC,-0.0364 ± 0.011
19,CCATGTAA,0.0522 ± 0.048
20,CGCAGGGA,-0.135 ± 0.074
21,CTATAACA,0.157 ± 0.085
22,ACACTCGG,-0.0657 ± 0.025
23,CTATCAGC,0.0217 ± 0.00023
24,AGTTGAAG,0.0533 ± 0.067
25,CGGTCTCA,-0.242 ± 0.2

row,Sequence,PBM 8-mer E-score
1,ATCTCAAT,0.0437 ± 0.22
2,ACAACATC,0.0572 ± 0.022
3,ATATAAAC,0.324 ± 0.045
4,GCATGATA,0.249 ± 0.015
5,ATCTTGAG,0.251 ± 0.011
6,CCCGGCTC,-0.299 ± 0.021
7,ATGTATTC,0.107 ± 0.074
8,ATCCGCGC,-0.227 ± 0.043
9,ATGCAATC,0.126 ± 0.089
10,ATTTCACC,0.0208 ± 0.092
11,ATAATTTA,0.244 ± 0.038
12,GAAGAAAC,0.241 ± 0.024
13,AACACGCG,0.202 ± 0.042
14,ATGTGTTG,0.225 ± 0.018
15,ATATACGC,0.0468 ± 0.016
16,GTCCGATA,-0.0402 ± 0.11
17,AATTGGCC,-0.0791 ± 0.05
18,ACCATATG,0.159 ± 0.02
19,AGACGTGA,0.104 ± 0.027
